In the library only some 2.4% were active in any assay of this set; here they are far more common.
Pol eta inh: DNA polymerase eta (human) inhibition. Q9Y253. recombinant Pol eta, fluorescent DNA replication assay. Potency, µM (series often up to 114 µM), for inactives: at the top dose activity change, negative = inhibition, most hits filed as inhibitors. hit rate 1.2% among 390,000. AID 588591; note: % is set by controls: 0 for no effect and ±100 for the full control effect
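Fluorescent replication assay: 50 nM final substrate added after a 15 min room-temperature compound preincubation with 10 nM enzyme. Signal taken at 0 min and again at 10 min.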
POLK inh: DNA polymerase kappa (human) inhibition; Q9UBT6; purified Pol kappa, fluorescent DNA synthesis assay, 10 min; Potency, µM (doses to about 107 µM), for the others: top-dose activity, negative = inhibition, actives largely listed as inhibitors; hit rate 0.53% among 400,000; AID 588579; note: % is set by controls: 0 for no effect and ±100 for the full control effect
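Pol kappa 10 nM + cpd, 15 min RT; start w/ substrate 50 nM final; fluorescence kinetic read, 0 and 10 min. Neg ctrl: buffer, no enzyme.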
POLI inh: inhibitors of human DNA polymerase iota. Q9UNA4. Pol iota fluorescent replication assay, 10 min. Potency, µM (doses to about 115 µM), for the others: at the top dose activity, negative = inhibition, most hits filed as inhibitors. hit rate 1% among 390,000. AID 588590
Target sequence (Q9UNA4 whole entry, looked up): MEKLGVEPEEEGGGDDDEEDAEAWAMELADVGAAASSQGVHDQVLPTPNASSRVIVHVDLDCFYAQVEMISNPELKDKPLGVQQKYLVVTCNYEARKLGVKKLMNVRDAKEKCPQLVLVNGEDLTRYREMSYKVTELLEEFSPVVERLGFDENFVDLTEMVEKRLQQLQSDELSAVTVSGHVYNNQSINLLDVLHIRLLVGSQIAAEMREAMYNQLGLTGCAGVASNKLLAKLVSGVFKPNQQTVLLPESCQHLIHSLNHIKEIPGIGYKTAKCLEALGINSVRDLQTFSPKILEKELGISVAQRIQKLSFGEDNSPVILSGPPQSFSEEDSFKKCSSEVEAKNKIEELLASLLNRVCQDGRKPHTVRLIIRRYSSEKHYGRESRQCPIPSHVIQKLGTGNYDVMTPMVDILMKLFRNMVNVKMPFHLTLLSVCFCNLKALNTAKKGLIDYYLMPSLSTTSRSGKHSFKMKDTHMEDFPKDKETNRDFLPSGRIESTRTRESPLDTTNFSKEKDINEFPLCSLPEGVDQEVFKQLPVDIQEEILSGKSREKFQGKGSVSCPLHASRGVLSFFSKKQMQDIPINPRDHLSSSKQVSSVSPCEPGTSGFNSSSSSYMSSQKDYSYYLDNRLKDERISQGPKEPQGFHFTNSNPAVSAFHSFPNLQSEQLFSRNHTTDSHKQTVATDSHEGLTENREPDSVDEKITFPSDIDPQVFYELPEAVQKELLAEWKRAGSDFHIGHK
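Pol iota at 10 nM preincubated 15 min with compounds at room temperature; reaction started with fluorescent substrate, 50 nM final. Fluorescence read kinetically at 0 and 10 min; buffer-only wells as negative control.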
Pol beta inh: DNA polymerase beta (human) inhibition. P06746. Pol beta primer extension/strand displacement, fluorescence kinetic. Potency, µM (series often up to 114 µM), for the others: top-dose activity change, negative = inhibition, actives largely listed as inhibitors. hit rate 1.3% among 340,000. AID 485314; note: % is set by controls: 0 for no effect and ±100 for the full control effect
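Enzyme-only controls used 10 nM Pol beta; buffer lacking enzyme served as negative control. Compound preincubated 15 min, then 50 nM substrate added; 0 and 10 min reads at room temperature.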
FEN1 inhibitor: human FEN1 inhibition | P39748 | Recombinant FEN1 flap cleavage, fluorescence, 15 min | Potency, µM (titrated, usually from 114 µM), without a hit: at the top dose activity change, negative = inhibition, actives largely listed as inhibitors | hit rate 0.35% among 390,000; note: % is set by controls: 0 for no effect and ±100 for the full control effect; nearly all actives have a fitted effect of over 65% in size
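Nuclease activity of 10 nM FEN1 was measured after 15 min of room-temperature exposure to titrated compounds, by adding 50 nM flap substrate and reading plates at 0 and 15 min.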
WRN inhibitor: blocks human WRN helicase. hit rate 0.46% among 360,000. AID 651768. WRN helicase unwinding, fluorescent forked duplex, kinetic. Q14191. Potency, µM (highest dose often 114 µM), for inactives: at the top dose activity change, negative = inhibition, most hits filed as inhibitors; note: % is set by controls: 0 for no effect and ±100 for the full control effect; nearly all actives have a fitted effect of over 55% in size
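Primary qHTS, 1536-well format. 20 nM WRN + compound, 15 min RT; start with 100 nM forked fluorophore/quencher duplex, 2 mM ATP (final); kinetic read ex 525/em 598 nm.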
Numbers without * were called inactive; ? = inconclusive; . = no result shown; [ ] = remark or other dose. Calls come from the whole dose curve; as a rule, active = well fitted curve in the direction sought with a large enough effect; inconclusive = small, poorly fitted or top-dose-only effect, or another doubt; inactive = no such curve, though single readings can be large; an effect the other way counts as inactive or inconclusive. Potency is the fitted concentration of half-maximal effect.

SMILES	Pol eta inh	POLK inh	POLI inh	Pol beta inh	FEN1 inhibitor	WRN inhibitor
COc1ccccc1C(=O)Nc1cccc(OCc2cc(=O)n3ccccc3n2)c1	-16%	5%[60.1 µM]	5%	-4%	6%	.
COC(=O)c1ccccc1NC(=O)/C=C/c1ccco1	18µM*	0%	?	-26%	-16%	-22%
CCOc1cc(C(=O)NCc2ccco2)cc(OCC)c1OCC	-9%	-4%	31%	18%	-10%	-4%
CCCNC(=O)c1ccc(-c2nc3ccccc3s2)s1	?	-10%	?	16µM*	5%	-16%
O=C(CSc1nc2cc([N+](=O)[O-])ccc2n1-c1ccccc1)NCc1ccc2c(c1)OCO2	-14%	-18%	?	10µM*	3%	-6%
CS(=O)(=O)c1ccc(C(=O)Nc2ccc(-c3nc4ccccc4[nH]3)cc2)cc1	3%	6%	-22%	0%	12%	8%
O=C(NCC(c1ccc2c(c1)OCO2)N1CCOCC1)c1cccc(Cl)c1 (stereo unspecified)	-23%	-4%[60.1 µM]	5%	-22%	12%	.
Oc1ccc(/C=N/Nc2ccnc3cc(Cl)ccc23)c(O)c1O	?	45µM*	?	14µM*	45µM*	?
CCOC(=O)c1c(-c2ccco2)csc1NC(=O)COC(=O)c1cnc(C)cn1	25µM*	?	40µM*	.	-14%	-30%
Cc1ccc(OCC(=O)Nc2cc(C(=O)O)cc(C(=O)O)c2)cc1C	-15%	-19%	75%	-2%	-12%	79µM*
COc1ccc(C(=O)/C=C/c2ccccc2)c(O)c1	-1%	-1%	?	-2%	-19%	-9%
COc1ccccc1NC(=O)CSc1nc2ncccc2[nH]1	-8%	-7%	28%	35µM*	8%	1%
O=C1CC(c2ccco2)Cc2[nH]c(=O)c(C(=O)Nc3ccccc3)cc21 (stereo unspecified)	.	-12%	20%	.	-12%	.
COc1cc(-c2nc3ccccn3c2/N=C/c2cc(OC)c(O)cc2Cl)ccc1O	?	?	?	25µM*	?	-21%
Cc1cc(N)ccc1N1CCCC1	1%	0%	?	97%	40µM*	50µM*
O=C(O)C(Cc1ccccc1)N1C(=O)/C(=C/c2cccc3ccccc23)SC1=S (stereo unspecified)	.	.	.	32µM*	.	.
COc1ccc(CNC(=O)Cn2ncn3c(cc4ccccc43)c2=O)cc1	-2%	-4%	50%	32%	12%	-7%
Cc1ccc(S(=O)(=O)N2CCN(c3nc(Nc4ccccc4O)nc4ccccc34)CC2)cc1	.	14%	15%	.	4%	.
Cc1cc(NC(=O)C(C)Sc2nnc(NCc3ccco3)s2)no1 (stereo unspecified)	?	-15%	40µM*	.	2%	-11%
O=C1SC(SCc2ccccc2)=N/C1=C\c1ccc(C(=O)O)cc1	1%	-33%	-2%	4%	-8%	-29%
CC(=C/c1ccccc1)/C=N/NC(=O)c1ccccn1	-9%	5%	24%	63µM*	5%	-3%
Cc1ccccc1OC(=O)CSc1nnc(-c2ccc3c(c2)OCO3)o1	-19%	8%	27%	4%	1%	.
Cc1cc(C)cc(Nc2cc(C(=O)NC3CCC(C)CC3)c3ccccc3n2)c1 (stereo unspecified)	89µM*	-27%	-8%	-27%	-13%	.
O=C1c2cccc3cccc(c23)C(=O)N1Cc1cccnc1	-15%	0%	109%	-1%	2%	-8%
O=C1C(=O)c2c(ccc3ccccc23)-c2ccccc21	7.9µM*	-1%	54%	.	-18%	-10%[11.6 µM]
SMILES	Pol eta inh	POLK inh	POLI inh	Pol beta inh	FEN1 inhibitor	WRN inhibitor
O=C(NCc1ccco1)c1ccc2c(c1)N(Cc1ccc(F)cc1)C(=O)c1ccccc1S2=O (stereo unspecified)	-2%	-10%	-11%	12%	-18%	.
COCc1ccc(CN2CCc3c([nH]c4ccccc34)C2C(C)(C)C)o1 (stereo unspecified)	-10%	-19%	-10%	20µM*	-11%	-11%
C=CCN=c1scc(C)n1/N=C/c1ccc(O)c(O)c1	-6%	?	?	2.5µM*	13%	2%
CCS(=O)(=O)N1Cc2ccccc2CC1C(=O)Nc1ncc(C)s1 (stereo unspecified)	-11%	0%	17%	-3%	16%	-4%
CCOC(=O)C1(C)C=C(Nc2cccc(C)c2)C(=O)N1c1ccccc1 (stereo unspecified)	-20%	2%	18%	16%	-16%	.
CC1(C)CC[C@]2(C(=O)n3ccnc3)CC[C@]3(C)[C@H](C(=O)C=C4[C@@]5(C)C=C(C#N)C(=O)C(C)(C)[C@@H]5CC[C@]43C)[C@@H]2C1	3.5µM*	-10%	14µM*	.	?	?
O=C1CSC(=S)N1/N=C/c1c(F)cccc1F	-18%	-12%	?	10%	-6%	-16%
COc1ccc(-c2ccoc2)cc1C1C2C=CCC(C)C2C(=O)N1Cc1ccccc1 (stereo unspecified)	.	-6%	6%	.	-4%	.
COc1cc(C(CCN2CCCCC2)c2c(OC)cc(OC)c3c(-c4ccccc4)cc(=O)oc23)cc(OC)c1OC (stereo unspecified)	-19%	-9%	-10%	?	5%	3%
N#Cc1c(-c2ccccc2)nc(SCC(=O)NC2CCCCC2)[nH]c1=O	9%	1%	-15%	38%	-14%	4%
COc1ccc(NC(=O)CSc2nc3n[nH]c(C)c3c(=N)n2-c2ccc(Cl)c(C)c2)cc1OC	50µM*	7%	35%	3.5µM*	-9%	-5%
Cc1cccc(C)c1NC(=O)Cn1cc(C(=O)c2ccco2)c2ccccc21	?	-22%	79µM*	50µM*	-14%	.
Clc1ccccc1Nc1nc(-c2ccncc2)nc2ccccc12	-14%	-6%[60.1 µM]	50µM*	-16%	-30%	4%[11.6 µM]
COc1cccc(C2C(C(=O)Nc3nc4ccccc4s3)=C(C)NC3=C2C(=O)CC(C)(C)C3)c1OC (stereo unspecified)	-2%	-14%	9%	12%	3%	9%
Cn1c(NCc2ccccc2F)nc2ccccc21	-1%	-13%	?	?	16%	.
